# Data: PubChem BioAssay (Tox21)
# Records with an inconclusive call do not appear. A call without a number means that no potency is given here. Activity calls are given as the source filed them. Unless noted, calls follow the shape of the dose curve; as a rule, active = well fitted curve in the direction sought with a large enough effect in the repeat runs; inconclusive = weak or mixed curves; inactive = no such curve, though single readings can be large; an effect the other way counts as inactive or inconclusive. Positions of bridges follow the written chain, without caps; N, C: chain ends. Non-standard residues stand in square brackets, D forms with d. Residues, ends and D or L forms follow the SMILES beside them. ξ: configuration not given here. *: point of attachment. d(aThr) = C[C@@H](O)[C@@H](N)C(=O)O; ξThr(3R) = C[C@@H](O)C(N)C(=O)O; X3 = CC[C@@H](C)CCCCC(=O)*; dDab = NCC[C@@H](N)C(=O)O
# Assays:
# [1] = qHTS assay for small molecules that induce genotoxicity in human embryonic kidney cells expressing luciferase-tagged ATAD5 (AID 651632); also: nearly all actives have a fitted effect of over 15% in size
# How it was run: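 HEK293T cells carrying a luciferase reporter tagged to ATAD5 were exposed to compound or DMSO vehicle for 16 hr at 37C, 5% CO2. Amplite was added, and after 30 min at room temperature luciferase activity was read as a marker of ATAD5 induction.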
# [2] = qHTS assay for small molecule agonists of the p53 signaling pathway - cell viability (AID 651633; calls by dose curve; also: nearly all actives have a fitted effect of over 30% in size; also: potency is read from the fitted curve at half-maximal effect)
# How it was run: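 Viability counter-read: CellTiter-Glo luminescence (30 min, room temperature) in the same p53RE-bla plates. These plates had been exposed to compounds for 16 h at 37 C.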
# [3] = qHTS assay for small molecules that induce genotoxicity in human embryonic kidney cells expressing luciferase-tagged ATAD5 - cell viability (AID 651634; calls by dose curve; also: nearly all actives have a fitted effect of over 25% in size; also: potency is read from the fitted curve at half-maximal effect)
# How it was run: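 HEK293T cells expressing luciferase-tagged ATAD5 were exposed to compound or DMSO for 15.5 hr at 37C, 5% CO2. Viability was then read as live-cell protease activity by CellTiter-Fluor fluorescence after 30 min at 37C.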
# [4] = qHTS assay for small molecule disruptors of the mitochondrial membrane potential (AID 720635); also: potency is read from the fitted curve at half-maximal effect
# How it was run: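 Mitochondrial membrane potential tracked with Mito-MPS dye, red aggregates (ex 540/em 590 nm) against green monomers (ex 490/em 535 nm). Compound treatment 1 hr at 37C, dye 30 min in HepG2.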
# [5] = qHTS assay to test for compound auto fluorescence at 590 nm (red) in HepG2 cells (AID 720674)
# How it was run: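 Red autofluorescence (Ex/Em 540/590 nm, Rose Bengal sodium equivalents) was measured in HepG2 cells, 2,000 per well in MEM plus 10% FBS, plated overnight at 37 C. Readings were taken 1 hr after adding 23 nL compound or DMSO, at 37 C and 5% CO2.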
# [6] = qHTS assay to test for compound auto fluorescence at 535 nm (green) in HepG2 cells (AID 720675)
# [7] = qHTS assay to test for compound auto fluorescence at 460 nm (blue) in HEK293 cells (AID 720678)
# How it was run: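 Blue read-out at excitation 405 nm and emission 460 nm follows overnight compound exposure of HEK293 cells at 37C in 5% CO2. Activity is given as auto fluorescence equivalency to triamterene.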
# [8] = qHTS assay to test for compound auto fluorescence at 590 nm (red) in HEK293 cells (AID 720679)
# How it was run: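 Red channel, Ex/Em 540/590nm; signal expressed as equivalency to Rose Bengal sodium. HEK293, 2,000 cells/well, 10% dialyzed FBS; 23 nL compound pinned after 4-5 hr attachment; overnight 37C/5% CO2 before reading.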
# [9] = qHTS assay to test for compound auto fluorescence at 535 nm (green) in HEK293 cells (AID 720680)
# [10] = qHTS assay to test for compound auto fluorescence at 460 nm (blue) in HEK293 cell free culture (AID 720681)
# How it was run: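 Blue fluorescence (Ex 405/Em 460 nm, triamterene-equivalent) was read immediately after pin transfer of compound or DMSO into medium (DMEM, 10% FBS) without cells.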
# [11] = qHTS assay to test for compound auto fluorescence at 535 nm (green) in HEK293 cell free culture (AID 720682)
# How it was run: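 No cells present: wells hold DMEM supplemented with 10% FBS, into which compound or vehicle is pinned. Green emission is then recorded (485 nm excitation, 535 nm emission) and scaled to fluorescein.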
# [12] = qHTS assay to test for compound auto fluorescence at 590 nm (red) in HEK293 cell free culture (AID 720683)
# How it was run: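 Red-channel autofluorescence of compounds in culture medium (DMEM, 10% FBS), no cells, measured at 540/590 nm. Rose Bengal sodium is the reference fluorophore for equivalence.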
# [13] = qHTS assay to test for compound auto fluorescence at 590 nm (red) in HepG2 cell free culture (AID 720684)
# How it was run: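 Plate contents were MEM with 10% FBS plus test compound or DMSO, no cells. Fluorescence was recorded with 540 nm excitation and 590 nm emission.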
# [14] = qHTS assay to test for compound auto fluorescence at 460 nm (blue) in HepG2 cell free culture (AID 720685)
# How it was run: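 Compound (23 nL) or DMSO pinned into cell-free MEM with 10% FBS; blue fluorescence read at 405/460 nm excitation/emission, expressed as auto-fluorescence equivalency to triamterene.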
# [15] = qHTS assay to test for compound auto fluorescence at 535 nm (green) in HepG2 cell free culture (AID 720686)
# [16] = target: Glucocorticoid receptor (Homo sapiens) (UniProt P04150); assay: qHTS assay to identify small molecule agonists of the glucocorticoid receptor (GR) signaling pathway (AID 720691; active = well fitted activation curve with a large enough effect in the signal ratio in the repeat runs, not every such curve was filed as active; the % refers to the signal ratio); settings: GR-bla HeLa, beta-lactamase reporter ratio, 18 h; activation: at 62.4 µM (top of the series)
# How it was run: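 GR-bla HeLa cells (beta-lactamase reporter under glucocorticoid response element) were plated 4 h at 37 C/5% CO2, given compounds in DMSO, and incubated 18 h at 37 C. LiveBLAzer B/G FRET substrate was added for 2 h at room temperature, then fluorescence intensity read.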
# [17] = qHTS assay for small molecule disruptors of the mitochondrial membrane potential - cell viability (AID 720634; calls by dose curve;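 also: human HepG2 liver cancer cells; nearly all actives have a fitted effect of over 20% in size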)
# How it was run: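 HepG2 cells seeded overnight at 37 C, then exposed to compound or DMSO for 1 hr at 37 C, 5% CO2. m-MPI dye added, then CellTiter-Glo for 30 min at room temperature; viability read as ATP luminescence.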
# [18] = qHTS assay to test for compound auto fluorescence at 460 nm (blue) in HepG2 cells (AID 720687)
# How it was run: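 Blue-channel autofluorescence (Ex/Em 405/460 nm, triamterene-equivalent) was measured after 1 hr compound exposure at 37 C, 5% CO2. Cells were HepG2, plated overnight at 37 C in MEM plus 10% FBS.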
# [19] = target: Glucocorticoid receptor (Homo sapiens) (UniProt P04150); assay: qHTS assay to identify small molecule antagonists of the glucocorticoid receptor (GR) signaling pathway (AID 720692; active = well fitted inhibition curve with a large enough effect in the signal ratio in the repeat runs, not every such curve was filed as active; the % refers to the signal ratio)
# How it was run: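 GR-bla HeLa cells (beta-lactamase reporter under glucocorticoid response element) were pre-plated 4 h at 37 C, treated with compounds plus 5 nM dexamethasone (final) for 18 h, then read by LiveBLAzer B/G FRET fluorescence after 2 h.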
# Chain of Glucocorticoid receptor (Homo sapiens) (P04150 whole entry, looked up): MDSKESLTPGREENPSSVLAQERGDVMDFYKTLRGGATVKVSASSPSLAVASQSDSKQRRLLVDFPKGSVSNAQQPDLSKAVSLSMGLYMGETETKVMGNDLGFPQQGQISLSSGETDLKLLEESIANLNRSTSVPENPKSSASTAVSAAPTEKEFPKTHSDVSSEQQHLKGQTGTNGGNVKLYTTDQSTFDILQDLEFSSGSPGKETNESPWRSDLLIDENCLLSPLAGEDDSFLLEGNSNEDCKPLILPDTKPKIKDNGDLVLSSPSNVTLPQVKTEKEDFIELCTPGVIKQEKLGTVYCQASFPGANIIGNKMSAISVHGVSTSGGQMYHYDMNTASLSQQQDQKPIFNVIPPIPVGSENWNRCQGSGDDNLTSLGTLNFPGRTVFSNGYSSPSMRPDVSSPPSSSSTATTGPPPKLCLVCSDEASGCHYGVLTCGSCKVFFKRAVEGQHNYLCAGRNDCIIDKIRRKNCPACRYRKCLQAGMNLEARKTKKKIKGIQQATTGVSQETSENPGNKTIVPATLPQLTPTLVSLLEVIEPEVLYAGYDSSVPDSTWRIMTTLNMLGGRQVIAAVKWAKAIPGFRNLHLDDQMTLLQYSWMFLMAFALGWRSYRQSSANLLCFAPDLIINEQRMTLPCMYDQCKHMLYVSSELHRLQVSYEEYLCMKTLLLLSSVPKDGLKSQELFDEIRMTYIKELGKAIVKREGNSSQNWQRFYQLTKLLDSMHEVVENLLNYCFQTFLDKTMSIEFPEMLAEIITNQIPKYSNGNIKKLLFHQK
SMILES,Potency [1],Potency [2],Potency [3],Potency [4],Potency [5],Potency [6],Potency [7],Potency [8],Potency [9],Potency [10],Potency [11],Potency [12],Potency [13],outcome [14],Potency [15],Potency [16],Potency [17],outcome [18],Potency [19]
CO[C@H]1C=CO[C@@]2(C)Oc3c(C)c(O)c4c(O)c(c(/C=N/N5CCN(C6CCCC6)CC5)c(O)c4c3C2=O)NC(=O)/C(C)=C\C=C[C@H](C)[C@H](O)[C@@H](C)[C@@H](O)[C@@H](C)[C@H](OC(C)=O)[C@@H]1C,inactive,26.6 µM (active),21.1 µM (active),1.19 µM (active),inactive,inactive,inactive,inactive,inactive,inactive,inactive,inactive,inactive,inactive,inactive,inactive,,,
CC[C@@H]1/C=C(\C)C[C@H](C)C[C@H](OC)[C@H]2O[C@@](O)(C(=O)C(=O)N3CCCC[C@H]3C(=O)O[C@H](/C(C)=C/[C@@H]3CC[C@@H](Cl)[C@H](OC)C3)[C@H](C)[C@@H](O)CC1=O)[C@H](C)C[C@@H]2OC,inactive,inactive,inactive,,inactive,inactive,inactive,,inactive,inactive,inactive,inactive,inactive,,inactive,,inactive,inactive,
C=C1CC[C@H](O)CC1=C/C=C1\CCC[C@]2(C)[C@@H]([C@H](C)CC[C@@H](O)C(C)(C)O)CC[C@@H]12,inactive,21.1 µM (active),,11.9 µM (active),inactive,inactive,inactive,inactive,inactive,inactive,inactive,inactive,inactive,inactive,inactive,,inactive,inactive,
CCC(=O)OCC(=O)[C@@]1(OC(=O)CC)[C@@H](C)C[C@H]2[C@@H]3CCC4=CC(=O)C=C[C@]4(C)[C@@]3(Cl)[C@@H](O)C[C@@]21C,inactive,inactive,,21.1 µM (active),inactive,inactive,inactive,inactive,inactive,inactive,inactive,inactive,inactive,inactive,inactive,,inactive,inactive,
O=C(Nc1ccc(/C=C/c2ccc(NC(=O)c3cc(S(=O)(=O)O)c4cccnc4c3O)cc2S(=O)(=O)O)c(S(=O)(=O)O)c1)c1cc(S(=O)(=O)O)c2cccnc2c1O,inactive,inactive,inactive,,,inactive,inactive,inactive,inactive,inactive,inactive,inactive,inactive,inactive,inactive,inactive,inactive,inactive,
Cc1cc(-c2ccc(N=Nc3c(S(=O)(=O)O)cc4cc(S(=O)(=O)O)cc(N)c4c3O)c(C)c2)ccc1N=Nc1c(S(=O)(=O)O)cc2cc(S(=O)(=O)O)cc(N)c2c1O,inactive,inactive,26.6 µM (active),,inactive,inactive,inactive,inactive,inactive,inactive,inactive,inactive,inactive,inactive,inactive,inactive,,inactive,
COc1cc(Br)c(C[N+]2(CCOCCC3CCC4CC3C4(C)C)CCOCC2)cc1OC (configuration not stated),inactive,inactive,inactive,,,inactive,inactive,inactive,inactive,inactive,inactive,inactive,inactive,inactive,inactive,inactive,inactive,inactive,
C=C1C(=C/C=C2\CCC[C@]3(C)[C@@H]([C@H](C)CCCC(C)(C)O)CC[C@@H]23)C[C@@H](O)C[C@@H]1O,inactive,21.1 µM (active),,10.6 µM (active),inactive,inactive,inactive,inactive,inactive,inactive,inactive,inactive,inactive,inactive,inactive,,inactive,inactive,
CCCCCCCN(CC)CCCC(O)c1ccc(NS(C)(=O)=O)cc1 (configuration not stated),inactive,inactive,inactive,,inactive,inactive,inactive,inactive,inactive,inactive,inactive,inactive,inactive,inactive,inactive,inactive,,inactive,inactive
COc1c(O[C@@H]2O[C@H](CO)[C@@H](O)[C@H](O)[C@H]2O)cc2c(c1OC)-c1ccc(SC)c(=O)cc1[C@@H](NC(C)=O)CC2,inactive,inactive,inactive,,inactive,inactive,inactive,,inactive,inactive,inactive,inactive,,inactive,inactive,,inactive,inactive,
CCCCC(=O)N(Cc1ccc(-c2ccccc2-c2nn[nH]n2)cc1)[C@@H](C(=O)O)C(C)C,inactive,inactive,inactive,,inactive,inactive,inactive,inactive,inactive,inactive,inactive,inactive,inactive,inactive,inactive,inactive,,inactive,
C[N+]1(C)[C@@H]2CC(OC(=O)C(O)(c3cccs3)c3cccs3)C[C@H]1[C@@H]1O[C@@H]12 (some centres not stated),inactive,inactive,,inactive,inactive,inactive,inactive,inactive,inactive,inactive,inactive,inactive,inactive,inactive,inactive,,inactive,inactive,
CC[C@@H](C)CCCCC(=O)N[C@H](CCN)C(=O)N[C@@H](C(=O)N[C@H](CCN)C(=O)N[C@@H]1CCNC(=O)C([C@@H](C)O)NC(=O)[C@@H](CCN)NC(=O)[C@@H](CCN)NC(=O)[C@@H](CC(C)C)NC(=O)[C@@H](Cc2ccccc2)NC(=O)[C@@H](CCN)NC1=O)[C@@H](C)O (stereo partly drawn) (X3-[dDab][d(aThr)][dDab][dDab][dDab][dF][dL][dDab][dDab][ξThr(3R)]; lactam 4-C),inactive,,inactive,inactive,inactive,inactive,inactive,inactive,inactive,inactive,inactive,inactive,inactive,inactive,inactive,inactive,inactive,inactive,
COc1ccc(C2NC(=S)N3C(c4ccc(OC)c(OC)c4)NC(=S)N23)cc1OC (configuration not stated),inactive,,inactive,inactive,inactive,inactive,inactive,inactive,inactive,inactive,inactive,inactive,inactive,inactive,inactive,,inactive,inactive,
